{"source": "the supplement of paper PMC10338343", "note": "± gives the standard deviation."}
{"system": "MILI (PIWIL2) piRISC loaded with piRNA #1 (26 nt)", "experiment": "pre-steady-state target cleavage rate (min^-1); guide: piRNA #1 5'p-UGAGGUAGUAGGUUGUAUAGUAUCCA; MIWI and MILI are mouse PIWI proteins and EfPiwi is from a freshwater sponge; tags in brackets are library labels; higher = faster piRNA-guided slicing of the target", "details": "auxiliary factor: 500 nM mouse GTSF1", "how_it_was_run": "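The method was Cleave-'n-Seq, in which uncleaved targets from a transcribed, DNA-blocked target RNA library were sequenced after exposure to active affinity-purified piRISC carrying one synthetic guide, with or without GTSF1 partner protein. Reactions contained 0.1 nM library, 1 nM piRISC and, where present, 500 nM GTSF1 in HEPES–potassium acetate buffer at 33 °C for 0–8 or 0–960 min. Reads were normalised to depth and to weakly complementary targets, three trials were pooled, and k3 was capped at 0.0001 min^-1. The pre-steady-state cleavage rate came from a burst-and-steady-state fit.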"}
{"sequence": "GGAGACCUAACUAAACAACCUACUACCACA", "pre-steady-state target cleavage rate": "0.139 ± 0.027"}
{"sequence": "GGAGACCAUACUAUUCAUCCUACUACCUCA", "pre-steady-state target cleavage rate": "0.271 ± 0.019"}
{"sequence": "GGAGACCUAUGUAUACAACCUACAAGCUCA", "pre-steady-state target cleavage rate": "0.0033 ± 0.0026"}
{"sequence": "GGAGACCUAUGUAUACAACAUACUACCUCA", "pre-steady-state target cleavage rate": "0.0179 ± 0.0028"}
{"sequence": "GGAGACCUAUGAUUACAACCUACUACCUUCA", "pre-steady-state target cleavage rate": "0.00664 ± 0.0022"}
{"sequence": "GGAGACCUAUGAUUACAUCCUACUACCUGA", "pre-steady-state target cleavage rate": "0.0052 ± 0.0025"}
{"sequence": "GGAGAGGAUUCUAAACAACCUACUACCUCA", "pre-steady-state target cleavage rate": "0.149 ± 0.01"}
{"sequence": "GGAGUGCAUACUAUACAACCUACUUCCUCA", "pre-steady-state target cleavage rate": "0.00653 ± 0.0022"}
{"sequence": "GGAGACCUAUGAAUACUAGCUACUACCUCA", "pre-steady-state target cleavage rate": "0.00307 ± 0.002"}
{"sequence": "GGAGACCUAUCUAUAGAUCCUACUACCUCA", "pre-steady-state target cleavage rate": "0.144 ± 0.017"}
{"sequence": "GGAGACCUAUGUAUACAACCUACAACCUCA", "pre-steady-state target cleavage rate": "0.0609 ± 0.0082"}
{"sequence": "GGAGACCUAUGAUAUGUUCCUACUCCUCA", "pre-steady-state target cleavage rate": "< 0.0001"}
{"sequence": "GGAGACCUAUGAUUCAACCUACUACCUCA", "pre-steady-state target cleavage rate": "0.0177 ± 0.0042"}
{"sequence": "GGAGACCUAUGUUUUCAACCUACUACCUCA", "pre-steady-state target cleavage rate": "0.00894 ± 0.0025"}
{"sequence": "GGAGACGAUACUAUACAUCCUACUACCUGA", "pre-steady-state target cleavage rate": "0.237 ± 0.031"}
{"sequence": "GGAGACCUUACUAUACAACCUACUAGCUGA", "pre-steady-state target cleavage rate": "0.00949 ± 0.0037"}
{"sequence": "GGAGACCUAUCUAAACAACCUACUACCACA", "pre-steady-state target cleavage rate": "0.0926 ± 0.013"}
{"sequence": "GGAGACCAUACUAUACUACCUACUACCUGA", "pre-steady-state target cleavage rate": "0.134 ± 0.019"}
{"sequence": "GGAGACCUAUGUAUAGAACCUACUACGUCA", "pre-steady-state target cleavage rate": "0.015 ± 0.0034"}
{"sequence": "GGAGACCUUACUAUACAACCUACUACAUCA", "pre-steady-state target cleavage rate": "0.106 ± 0.013"}
{"sequence": "GGAGACCUAUGAUUACAAGCUACAACCUCA", "pre-steady-state target cleavage rate": "0.0159 ± 0.0045"}
{"sequence": "GGAGACCUAUGUAUACAUCCUUCUACCUCA", "pre-steady-state target cleavage rate": "0.00859 ± 0.0018"}
{"sequence": "GGAGACGAUACAUAACAACCUACUACCUCA", "pre-steady-state target cleavage rate": "0.114 ± 0.013"}
{"sequence": "GGAGACCUAUGAAUACAAGGUACUACCUCA", "pre-steady-state target cleavage rate": "0.00378 ± 0.003"}
{"sequence": "GGAGACCAUACUAAACAACCUACUAGCUCA", "pre-steady-state target cleavage rate": "0.165 ± 0.03"}
{"sequence": "GGAGUGGAUACUAUACAACCUACUACUCUCA", "pre-steady-state target cleavage rate": "0.14 ± 0.012"}
{"sequence": "GGAGACCUAACUAUACAUCCUAGUACCUCA", "pre-steady-state target cleavage rate": "0.0577 ± 0.02"}
{"sequence": "GGAGACCUAUGAUAUGUUCCUCCUACCUCA", "pre-steady-state target cleavage rate": "< 0.0001"}
{"sequence": "GGAGACGAUAGUAUACAAGCUACUACCUCA", "pre-steady-state target cleavage rate": "0.176 ± 0.016"}
{"sequence": "GGAGACCAUACUAUACAACCUACAACCACA", "pre-steady-state target cleavage rate": "0.0647 ± 0.017"}
{"sequence": "GGAGACCUAUGAUAUCAACGUACUAGCUCA", "pre-steady-state target cleavage rate": "< 0.0001"}
{"sequence": "GGAGACCUAACUAUACAACCUACUUACCUCA", "pre-steady-state target cleavage rate": "0.135 ± 0.021"}
{"sequence": "GGAGACGAUACUUUACAACCUACAACCUCA", "pre-steady-state target cleavage rate": "0.0642 ± 0.013"}
{"sequence": "GGAGUGGAUUCUAUUCAACCUACUACCUCA", "pre-steady-state target cleavage rate": "0.165 ± 0.008"}
{"sequence": "GGAGACCUAAGUAUACUACCUACUACCUCA", "pre-steady-state target cleavage rate": "0.0377 ± 0.0069"}
{"sequence": "GGAGACCUAACUAUACAUCCUACUUCCUCA", "pre-steady-state target cleavage rate": "0.14 ± 0.044"}
{"sequence": "GGAGACCUAUGAAUGCAACCUACUACCUCA", "pre-steady-state target cleavage rate": "0.00733 ± 0.0031"}
{"sequence": "GGAGACCUAUGAAUACAAUCUACUACCUCA", "pre-steady-state target cleavage rate": "0.00544 ± 0.0022"}
{"sequence": "GGAGACCUAACUAUACAACCUACAUGCUCA", "pre-steady-state target cleavage rate": "0.0479 ± 0.022"}
{"sequence": "GGAGACCUUACUAUUCAACCUACUUCCUCA", "pre-steady-state target cleavage rate": "0.0623 ± 0.013"}
